Growth data for seven compounds are collected here from PubChem BioAssay (NCI).

What all share (experiment): NCI-60 one-dose screen, 48 h (100 = growth as untreated, 0 = no growth, -100 = all killed)
Common to all, as to settings: 10 µM unless noted

The test system of test [1] is SK-MEL-2 melanoma.
For test [2], the system named is EKVX NSCLC.
For test [3], the system named is SN12C renal.
Test [4] relates to UO-31 renal.
For test [5], the system named is TK-10 renal.
Test [6] deals with ACHN renal.
For test [7], the system named is CAKI-1 renal.
Test [8] relates to A498 renal.
The subject of test [9] is CCRF-CEM leukemia.
Test [10] deals with MOLT-4 leukemia.
Test [11] has as its system SR leukemia.
In test [12] the test system is OVCAR-8 ovarian.
Test [13] concerns OVCAR-5 ovarian.
Test [14] concerns OVCAR-4 ovarian.
In test [15] the test system is SK-OV-3 ovarian.
Test [16] has as its system IGROV1 ovarian.
For test [17], the system named is OVCAR-3 ovarian.
In test [18] the test system is HS 578T breast.
Test [19] relates to NCI/ADR-RES ovarian.
For test [20], the system named is RPMI-8226 leukemia.

About 83,000 compounds went through this panel and 20% of them were active in at least one assay; those are over-represented in the sample as a whole.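 48-hour exposure, single concentration, 96-well plates; percent growth endpoint where 0 means no net growth. Active: below 10.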 Unmarked numbers belong to inactive results. The source made the active and inactive calls.

Turning to `COc1ccc2c(c1)/C(=N/c1n[nH]c(=S)s1)C(=O)N2`, the growth in test [1] is 105%; in test [2], 98.6%; in test [3], 97.8%; in [4] it was 74.3%; in test [5], 115%; in [6], 83.6%. Further, the growth in [7] is 78.4%; in test [8], 89.9%; in test [9] it was 44.5%; in test [10], 76.2%; in [11] it was 69.9%; in [12], 92.8%. The growth in [13] is 102%; in test [14], 97.7%; in test [15] it was 148%; in [16], 75.3%; in [17] it was 96.2%; in [18], 91.7%. Also, the growth in [19] is 94%.
Take `Ic1ccccc1I`: the growth in test [1] was 85.4%; in [2], 98.9%; in test [3], 105%; in [4], 78.6%; in [5], 105%; in test [6] it was 104%. Also, the growth in test [7] is 105%; in test [8], 106%; in test [9], 42.6%; in [10], 101%; in test [20], 104%; in test [12] it was 96.8%. Besides, the growth in test [13] is 98%; in test [14], 101%; in test [15], 106%; in test [16], 99.8%; in test [17] it was 110%; in [18] it was 97.1%. In test [19], the growth was 101%.
With `Cc1c(CN)cc(-c2ccc(Cl)cc2)n1-c1ccccc1`, the growth in test [1] was 90.2%; in test [2] it was 82.6%; in [3], 87.6%; in test [4], 59.2%; in test [5], 66.3%; in [6], 74.7%. For the same compound, the growth in test [7] was 40.7%; in test [8], -7.73% (active); in [9], 81.7%; in test [10] it was 82.3%; in test [20] it was 66.7%; in [12], 74.8%. In addition, the growth was 80.9% in test [13]; 40.3% in test [14]; 85.4% in [15]; 48.1% in [16]; 106% in [17]; 87.9% in [18]. Moreover, the growth in [19] is 88.1%.
`COCCn1cc(-c2csc(-c3c[nH]c4ccc(Br)cc34)n2)c2cccnc21`: the growth in test [1] was 35.9%; in test [2], 36.9%; in [3], 51.2%; in test [4], 27.8%; in test [5] it was 36.6%; in test [6], 27.2%. Besides, the growth in [7] is 49.4%; in test [8], 26.7%; in test [9] it was 14%; in test [10], 8.87% (active); in test [11], 17%; in test [12], 21.8%. For the same compound, the growth was 55.5% in test [13]; 31.2% in test [14]; 47.1% in test [15]; 42.3% in [16]; 39% in [17]; 44.5% in [18]. The growth in test [19] is 10.8%.
As for `CN1CCN(CCOc2ccc(-c3cnc4c(-c5ccc(F)cc5)cnn4c3)cc2)CC1`, the growth was 81.8% in test [1]; 76.3% in test [2]; 61.6% in [3]; 32.3% in test [4]; 75.1% in test [5]; 46.6% in [6]. The growth in test [7] is 45.5%; in test [8] it was 74.9%; in test [9] it was 17.6%; in test [10], 8.99% (active); in test [11] it was 1.31% (active); in test [12], 58.1%. Further, the growth in test [13] is 83.4%; in [14] it was 49%; in test [15] it was 93.1%; in test [16], 48.2%; in test [17] it was 28.4%; in [18] it was 56.7%. In addition, the growth in test [19] is 76.5%.
On to `O=C(NNc1cnccn1)c1nc2cc(F)ccc2n2cccc12`, for which the growth in test [1] was 40.8%; in [2] it was 17.9%; in test [3], 13.5%; in test [4], 16.3%; in test [5], 40.5%; in test [6], 7.64% (active). For the same compound, the growth in [7] was 7.11% (active); in test [8], -42.1% (active); in test [9] it was 4.42% (active); in test [10], 5.91% (active); in [20] it was 12%; in test [12] it was 15.7%. Besides, the growth in [13] was 31.2%; in test [14], -9.11% (active); in test [15], 18.4%; in test [16], 9.25% (active); in test [17] it was 3.83% (active); in test [18] it was 60.6%. Further, in [19], the growth was 0.226% (active).
Turning to `Cc1ccc(C2CC(c3nc(-c4ccc(Cl)cc4)oc3C)=NN2C(=O)c2ccncc2)cc1` (stereo not drawn), the growth in test [1] is 92.9%; in test [2], 91.3%; in test [3], 86.8%; in test [4] it was 58.2%; in test [5] it was 106%; in test [6], 87.3%. Also, the growth is 69.2% in test [7]; 82.6% in [8]; 90.7% in test [9]; 64.7% in [10]; 92.9% in test [11]; 90.4% in test [12]. Further, the growth in test [13] is 107%; in test [14] it was 82.5%; in [15], 92.3%; in [16], 70.7%; in test [17], 90.7%; in test [18], 83.1%. The growth in test [19] was 88.1%.
